Values joined by “and” are separate entries in the source; they are usually repeats but may differ in a detail not shown here. Identical values can stand only once. More than one record can exist for a structure, and the calls need not agree. Active and inactive are the calls of the source. The calls were made as follows: active = hit-call score of the fitted dose curve at least 0.9, where 1 is the maximum; inactive = score below 0.9.

Read-out in experiment [1]: Vascular endothelial growth factor receptor 2 (Homo sapiens) (UniProt P35968)
Briefly: BSK_4H_VEGFRII: BioMAP Diversity Plus: 4H Assay for Vascular endothelial growth factor receptor 2 (VEGFR2) Biomarker Activity (AID 2283031).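 As to AC50: cell-surface VEGFR2 protein level quantified by ELISA.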 The settings on record: primary human endothelial cells (HUVEC); actives raise or lower the signal. The essentials: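 ELISA read-out of VEGFRII in primary human umbilical vein endothelium, taken 24 h after chemical treatment. Responses are expressed relative to DMSO, with bidirectional fitting.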

Read-out in experiment [2]: Human Leukocyte Antigen - DR isotype (HLADR), HLA-DRA (gene 3122)
Kind of experiment: BSK_BE3C_HLADR: BioMAP Diversity Plus: BE3C Assay for Human Leukocyte Antigen - DR isotype (HLADR) Biomarker Activity (AID 2283032). The settings on record: primary human bronchial epithelial cells; actives raise or lower the signal. The essentials: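 Primary human bronchial epithelial cells (BE3C); 24 h chemical exposure; HLA-DR by ELISA; bidirectional curve fit vs DMSO baseline.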

Read-out in experiment [3]: Vascular cell adhesion molecule 1 (VCAM1), VCAM1 (gene 7412)
Briefly: BSK_4H_VCAM1: BioMAP Diversity Plus: 4H Assay for Vascular cell adhesion molecule 1 (VCAM1) Biomarker Activity (AID 2283033).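 As to outcome: cell-surface VCAM-1 protein measured by ELISA.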 The conditions noted are these: primary human endothelial cells (HUVEC); actives raise or lower the signal. The essentials:
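HUVEC, 24 h post-dose; VCAM-1 by ELISA. Bidirectional curve fit vs DMSO baseline. Parallel SRB total-protein stain (0.1% SRB after 10% TCA fixation, 560 nm) for cytotoxicity.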

Read-out in experiment [4]: Interferon-gamma inducible Protein 10 (IP10), CXCL10 (gene 3627)
Kind of experiment: BSK_BE3C_IP10: BioMAP Diversity Plus: BE3C Assay for Interferon-gamma inducible Protein 10 (IP10) Biomarker Activity (AID 2283034). The conditions noted are these: primary human bronchial epithelial cells; actives raise or lower the signal. An outline of the steps: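 ELISA readout of IP-10 in BE3C system: primary human bronchial epithelial cells, 24 h post-dosing; bidirectional curve fit vs DMSO baseline.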

Read-out in experiment [5]: Monokine induced gamma interferon (MIG), CXCL9 (gene 4283)
Briefly: BSK_BE3C_MIG: BioMAP Diversity Plus: BE3C Assay for Monokine induced gamma interferon (MIG) Biomarker Activity (AID 2283035).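 As to outcome: MIG protein measured by ELISA in BE3C cultures after 24 h of dosing.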 The conditions noted are these: primary human bronchial epithelial cells; actives raise or lower the signal. The essentials:
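ELISA quantified MIG after 24 h exposure of primary bronchial epithelial cultures, analysed in both directions relative to DMSO. Cytotoxicity tracked in parallel cultures by sulforhodamine B staining.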

Read-out in experiment [6]: Transforming growth factor beta 1 (TGFb1), TGFB1 (gene 7040)
Briefly: BSK_BE3C_TGFb1: BioMAP Diversity Plus: BE3C Assay for Transforming growth factor beta 1 (TGFb1) Biomarker Activity (AID 2283036;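 as to outcome: TGF-b1 protein level measured by ELISA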). The settings on record: primary human bronchial epithelial cells; actives raise or lower the signal. The essentials: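 Read-out: ELISA for TGF-b1 in primary human bronchial epithelial cultures, 24 h post-dose. Bidirectional curve fitting vs DMSO control; gain or loss of signal both scored.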

Read-out in experiment [7]: Plasminogen activator inhibitor-1 (PAI1), SERPINE1 (gene 5054)
Briefly: BSK_BE3C_PAI1: BioMAP Diversity Plus: BE3C Assay for Plasminogen activator inhibitor-1 (PAI1) Biomarker Activity (AID 2283037). The conditions noted are these: primary human bronchial epithelial cells; actives raise or lower the signal. The essentials:
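ELISA read-out of PAI-1 from human bronchial epithelial primary cells, 24 h post-dosing; bidirectional curve fit vs DMSO baseline, gain or loss of signal scored.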

Read-out in experiment [8]: urokinase plasminogen activator (uPA), PLAU (gene 5328)
Briefly: BSK_BE3C_uPA: BioMAP Diversity Plus: BE3C Assay for urokinase plasminogen activator (uPA) Biomarker Activity (AID 2283038).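 As to outcome: uPA protein level quantified by ELISA in cell cultures; uPA read one day after compound addition.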 The settings on record: primary human bronchial epithelial cells; actives raise or lower the signal. The essentials:
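Bronchial epithelial cells (human, primary); chemical 24 h; uPA by ELISA; bidirectional fit vs DMSO. SRB (0.1%, after 10% TCA fixation, 560 nm) in parallel cultures for cytotoxicity.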

Read-out in experiment [9]: Urokinase-type plasminogen activator receptor (uPAR), PLAUR (gene 5329)
Briefly: BSK_BE3C_uPAR: BioMAP Diversity Plus: BE3C Assay for Urokinase-type plasminogen activator receptor (uPAR) Biomarker Activity (AID 2283039).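 As to outcome: uPAR protein level measured by ELISA on the cells; cells exposed to compound for one day before measurement.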 The conditions noted are these: primary human bronchial epithelial cells; actives raise or lower the signal. An outline of the steps: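 ELISA readout of uPAR on human lung primary bronchial epithelial cells, 24 h post-dosing. Bidirectional curve fit relative to DMSO vehicle baseline; gain or loss of signal both scored.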

Read-out in experiment [10]: Interleukin-6 (IL6), IL6 (gene 3569)
Briefly: BSK_CASM3C_IL6: BioMAP Diversity Plus: CASM3C Assay for Interleukin-6 (IL6) Biomarker Activity for (AID 2283040). The settings on record: primary human coronary artery smooth muscle cells; actives raise or lower the signal.

For `CC=CC(=O)C1=C(C)C=CCC1(C)C`, the result in experiment [1], in experiment [2], in experiment [3], in experiment [4], in [5] and in [6] was inactive. Besides, the result in [7], in [8], in [9] and in [10] was inactive.
In the case of `C=CC(=O)OCC(CO)(COC(=O)C=C)COC(=O)C=C`, the AC50 was 0.661 µM (active) in experiment [1]; 0.336 µM (active) in experiment [2]; 0.302 µM (active) in experiment [3]; 0.818 µM (active) in [4]; 2.03 µM (active) in [5]; 1.4 µM (active) in experiment [6]. Besides, the AC50 in experiment [8] was 0.631 µM (active); in experiment [9], 2.72 µM (active); in [10], 0.835 µM (active). Besides, the result in experiment [7] was inactive.
For the molecule `CCCCCCCC1CCCC1=O` (stereo not drawn), the result in [1], in [5] and in experiment [9] was inactive. Further, the AC50 in experiment [2] is 30.7 µM (active); in [3], 31.5 µM (active); in [4] it was 33.5 µM (active); in experiment [6], 36.6 µM (active); in experiment [7], 36.6 µM (active); in [8], 32.4 µM (active). Also, the AC50 in experiment [10] is 31 µM (active).
As to `C=C(C)C(N)=O`, the outcome in experiment [1], in [2], in experiment [3], in experiment [4], in [5] and in experiment [6] was inactive. Further, the result in [7], in [8], in experiment [9] and in [10] was inactive.
With `OCCN1CCOCC1`, the outcome in experiment [1], in [2], in experiment [3], in [4], in [5] and in [6] was inactive. Besides, the result in experiment [7], in experiment [8], in experiment [9] and in experiment [10] was inactive.
Regarding `COC(=O)c1ccc(C(=O)OC)cc1`, the result in experiment [1], in experiment [2], in experiment [3], in [4], in experiment [5] and in experiment [6] was inactive. Further, the result in [7], in experiment [8], in [9] and in [10] was inactive.
Consider `CC(=O)c1ccc(C)cc1`, for which the AC50 in experiment [1] was 1.45 µM (active). Besides, the outcome in [1], in [2], in [3], in experiment [4], in experiment [5] and in experiment [7] was inactive. Also, the result in [8], in [9] and in [10] was inactive.
Consider `C[C@]12CC[C@@H]3c4ccc(O)cc4CC[C@H]3[C@@H]1CC[C@@H]2O`, for which the outcome in experiment [1], in [2], in experiment [3], in experiment [4], in [5] and in experiment [6] was inactive. Also, the outcome in experiment [7], in experiment [8], in experiment [9] and in experiment [10] was inactive.
Regarding `CCCCCCCCCCCCS`, the outcome in experiment [1], in experiment [5], in experiment [6], in experiment [7], in experiment [8] and in experiment [9] was inactive. Moreover, the result in experiment [10] was inactive. Further, the AC50 in [2] was 20 µM (active); in experiment [3], 11.2 µM (active); in experiment [4] it was 20 µM (active).
On to `CCCCCCCCCC(=O)OCC`, for which the result in experiment [1], in experiment [2], in experiment [5], in experiment [7], in [8] and in experiment [9] was inactive. The AC50 in [3] was 31.7 µM (active); in [4], 20 µM (active); in [6] it was 20 µM (active); in experiment [10], 31.8 µM (active).
Take `CCOC(=O)C=Cc1ccccc1`: the outcome in experiment [1], in [2], in [3], in [4], in [5] and in [6] was inactive. In addition, the outcome in experiment [7], in [8], in experiment [9] and in [10] was inactive.
With `CCC(=O)OCC=Cc1ccccc1`, the result in experiment [1], in experiment [2], in experiment [3], in experiment [4], in experiment [5] and in [6] was inactive. Further, the result in experiment [7], in experiment [8], in experiment [9] and in experiment [10] was inactive.
As to `CC(=O)OC(C)(C)C1CC=C(C)CC1` (stereo not drawn), the AC50 in experiment [1] was 31.6 µM (active); in [2] it was 35.4 µM (active); in experiment [3], 35 µM (active); in experiment [4] it was 31.5 µM (active). The outcome in experiment [5], in experiment [6], in experiment [7], in experiment [8], in [9] and in experiment [10] was inactive.
On to `OCC(F)(OC(F)(F)C(F)(OC(F)(F)C(F)(F)C(F)(F)F)C(F)(F)F)C(F)(F)F` (stereo not drawn), for which the outcome in experiment [1], in experiment [2], in [3], in experiment [4], in experiment [5] and in experiment [7] was inactive. Further, the result in [8], in experiment [9] and in experiment [10] was inactive. For the same molecule, the AC50 in experiment [2] was 5.06 µM (active); in experiment [3] it was 2.41 µM (active); in experiment [4], 4.78 µM (active).
Take `CC(C)(C)c1cccc(O)c1`: the outcome in experiment [1], in experiment [2], in experiment [3], in experiment [4], in experiment [5] and in experiment [6] was inactive. Also, the outcome in experiment [7], in [8], in experiment [9] and in [10] was inactive.
As to `CC/C(=C(\c1ccccc1)c1ccc(OCCN(C)C)cc1)c1ccccc1`, the half-maximal activity concentration (AC50) in [1] is 4.71 µM (active); in experiment [2], 9.68 µM (active) and 9.06 µM (active); in experiment [3], 8.4 µM (active) and 8.08 µM (active); in experiment [4], 10.3 µM (active) and 9.01 µM (active); in experiment [5] it was 12.1 µM (active) and 11.1 µM (active); in experiment [6], 9.23 µM (active) and 20 µM (active). Also, the AC50 in experiment [7] is 11.5 µM (active) and 11.7 µM (active); in [8], 9.63 µM (active) and 7.45 µM (active); in experiment [9] it was 8.83 µM (active) and 6.66 µM (active); in experiment [10], 27.3 µM (active) and 32.2 µM (active). For the same molecule, the result in [1] was inactive.
For the molecule `COc1ccccc1NC(=O)CC(C)=O`, the result in experiment [1], in [2], in [3], in experiment [4], in [5] and in experiment [6] was inactive. Besides, the result in [7], in experiment [8], in experiment [9] and in experiment [10] was inactive.
Turning to `CCCCOCCOCCO`, the outcome in experiment [1], in experiment [2], in experiment [3], in experiment [4], in [5] and in experiment [6] was inactive. Also, the outcome in experiment [7], in experiment [8], in experiment [9] and in [10] was inactive.
As to `O=C1OC2(c3ccc(O)cc3Oc3cc(O)ccc32)c2ccccc21`, the outcome in [1], in experiment [2], in experiment [3], in experiment [4], in experiment [5] and in experiment [6] was inactive. Moreover, the outcome in experiment [7], in [8], in experiment [9] and in experiment [10] was inactive.
On to `CC(=O)CCC=C(C)CCC=C(C)C`, for which the outcome in [1], in experiment [2], in experiment [4], in experiment [5], in experiment [6] and in experiment [7] was inactive. Further, the result in [8], in experiment [9] and in [10] was inactive. Further, the AC50 in experiment [3] was 28.9 µM (active).
For the molecule `O=S1(=O)CC(Cl)(Cl)C(Cl)(Cl)C1`, the result in [1] was inactive. Also, the AC50 in experiment [2] is 0.96 µM (active); in [3], 0.582 µM (active); in experiment [4], 1.07 µM (active); in experiment [5], 2.04 µM (active); in experiment [6], 0.582 µM (active); in experiment [7], 1.61 µM (active). The figures for the AC50 in experiment [8], in [9] and in experiment [10] were 1.08 µM (active), 1.66 µM (active) and 1.44 µM (active), respectively.

In general, AC50 refers to the concentration at which the activity in the assay is half-maximal.

The values above are taken from PubChem BioAssay (EPA / NIEHS).
